# Measurements taken from the supplement of paper PMC8728848.
# This excerpt belongs to a sample that is enriched for the strongest signals.
# B1: CC1G-11630 (Coprinopsis cinerea), A8P462 (protein)
# chain: MTTEAKIKLKAVVYWELVFDYDNSSNTGEITQSYTVKISQTSTRSTFASEVSTTTIDTLTKNNQEVDVGASYGAISANVSASWEHSEEVNNMLEKTTQTSTEDTYTVETEETRSYTIGPGGMLSLFQKHFSGPGMHVAFDVFTTDLELAKERTEIDIDVDVEAIRFVREIRVVYTDIMSEAPGDHVREINGKNPDINYGFNGKFVWLVPEQTRKTAQALTNVEFVSQAESDDRYWDLAAGAGGSNRYLIPVYDTNNKDKIYELALWRSDSYITHDKVKAAGWSGTTGDINSGRGGTYLNLVWKTRHAY
# What was measured:
# Assay in all cases: glycan array binding signal (z-score within array); higher = stronger binding
# Settings in all cases: glycan notation: IUPAC condensed, linker removed
# [1] = target: Fuc(a1-2)Gal(b1-3)[Fuc(a1-4)]GlcNAc(b1-2)Man(a1-3)[Fuc(a1-2)Gal(b1-3)[Fuc(a1-4)]GlcNAc(b1-2)Man(a1-3)]Man(b1-4)GlcNAc(b1-4)GlcNAc
# Summary of the method: (§1)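 Glycan array data were curated from 3228 arrays in the Consortium for Functional Glycomics database and kept only where the protein sequence was available. Glycan names were converted to IUPAC-condensed notation, and columns mapping to the same glycan were averaged. The binding signal is a within-array Z-score, averaged across arrays of the same protein sequence at different concentrations or buffers and across linkers. Negative Z-scores can be read as non-binding.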
# [2] = target: Fuc(a1-2)Gal(b1-4)Fuc(a1-3)]GlcNAc(b1-2)Man(a1-3)[Fuc(a1-2)Gal(b1-4)[Fuc(a1-3)]GlcNAc(b1-2)Man(a1-6)]Man(b1-4)GlcNAc(b1-4)GlcNAc
# Summary of the method: as §1
# [3] = target: Fuc(a1-2)Gal(b1-4)GlcNAc(b1-3)[Fuc(a1-3)[Gal(b1-4)]GlcNAc(b1-6)]Gal(b1-4)Glc
# Summary of the method: as §1
# [4] = target: Fuc(a1-2)Gal(b1-4)GlcNAc6S
# Summary of the method: as §1
# [5] = target: Fuc(a1-2)Gal(b1-4)[Fuc(a1-3)]GlcNAc(b1-3)GalNAc
# Summary of the method: as §1
# [6] = target: Fuc(a1-2)[Gal(a1-3)]Gal(b1-4)[Fuc(a1-3)]Glc
# Summary of the method: as §1
# [7] = target: Fuc(a1-2)[GalNAc(a1-3)]Gal(b1-3)GlcNAc(b1-2)Man(a1-3)[Fuc(a1-2)[GalNAc(a1-3)]Gal(b1-3)GlcNAc(b1-2)Man(a1-6)]Man(b1-4)GlcNAc(b1-4)[Fuc(a1-6)]GlcNAc
# Summary of the method: as §1
# [8] = target: Fuc(a1-2)[GalNAc(a1-3)]Gal(b1-4)GlcNAc
# Summary of the method: as §1
# Gal(a1-3)Gal(b1-3)GlcNAc = target: Gal(a1-3)Gal(b1-3)GlcNAc
# Summary of the method: as §1
# Gal(a1-4)Gal(b1-4)Glc = target: Gal(a1-4)Gal(b1-4)Glc
# Summary of the method: as §1
# [9] = target: Gal(a1-4)Gal(b1-4)GlcNAc(b1-2)Man(a1-3)[Gal(a1-4)Gal(b1-4)GlcNAc(b1-2)Man(a1-6)]Man(b1-4)GlcNAc(b1-4)GlcNAc
# Summary of the method: as §1
# [10] = target: Gal(b1-3)[Fuc(a1-4)]GlcNAc(b1-2)Man
# Summary of the method: as §1
# Gal(b1-4)Gal = target: Gal(b1-4)Gal
# Summary of the method: as §1
# [11] = target: Gal(b1-4)GlcNAc(a1-6)Gal(b1-4)GlcNAc
# Summary of the method: as §1
# [12] = target: Gal(b1-4)GlcNAc(b1-2)Man(a1-3)[Gal(b1-4)GlcNAc(b1-2)Man(a1-6)]Man(b1-4)GlcNAc(b1-4)GlcNAc
# Summary of the method: as §1
# [13] = target: Gal(b1-4)GlcNAc(b1-2)Man(a1-6)Man(b1-4)GlcNAc(b1-4)GlcNAc
# Summary of the method: as §1
# [14] = target: Gal(b1-4)GlcNAc(b1-3)Gal(b1-4)Glc
# Summary of the method: as §1
# [15] = target: Gal(b1-4)GlcNAc(b1-3)Gal(b1-4)GlcNAc(b1-2)Man(a1-3)[Gal(b1-4)GlcNAc(b1-3)Gal(b1-4)GlcNAc(b1-2)Man(a1-6)]Man(b1-4)GlcNAc(b1-4)GlcNAc
# Summary of the method: as §1
# [16] = target: Gal(b1-4)GlcNAc(b1-3)[Fuc(a1-3)GlcNAc(b1-6)]Gal(b1-4)Glc
# Summary of the method: as §1
# Gal3S4S(b1-4)GlcNAc = target: Gal3S4S(b1-4)GlcNAc
# Summary of the method: as §1
# Gal3S6S(b1-4)GlcNAc6S = target: Gal3S6S(b1-4)GlcNAc6S
# Summary of the method: as §1
# Gal6S(b1-3)GlcNAc = target: Gal6S(b1-3)GlcNAc
# Summary of the method: as §1
# [17] = target: GalNAc(b1-3)Gal(a1-4)Gal(b1-4)GlcNAc
# Summary of the method: as §1
# GalNAc(b1-3)GlcNAc = target: GalNAc(b1-3)GlcNAc
# Summary of the method: as §1
# GalNAc(b1-4)Gal(b1-4)Glc = target: GalNAc(b1-4)Gal(b1-4)Glc
# Summary of the method: as §1
binder,measurement,setting,value
B1,glycan array binding signal (z-score),[1],2.22
same,glycan array binding signal (z-score),[2],1.38
same,glycan array binding signal (z-score),[3],-0.581
same,glycan array binding signal (z-score),[4],0.388
same,glycan array binding signal (z-score),[5],0.411
same,glycan array binding signal (z-score),[6],-0.641
same,glycan array binding signal (z-score),[7],-0.174
same,glycan array binding signal (z-score),[8],-0.601
same,glycan array binding signal (z-score),Gal(a1-3)Gal(b1-3)GlcNAc,6.02
same,glycan array binding signal (z-score),Gal(a1-4)Gal(b1-4)Glc,0.088
same,glycan array binding signal (z-score),[9],0.102
same,glycan array binding signal (z-score),[10],2.23
same,glycan array binding signal (z-score),Gal(b1-4)Gal,1.01
same,glycan array binding signal (z-score),[11],-0.631
same,glycan array binding signal (z-score),[12],-0.378
same,glycan array binding signal (z-score),[13],-0.208
same,glycan array binding signal (z-score),[14],-0.507
same,glycan array binding signal (z-score),[15],2.49
same,glycan array binding signal (z-score),[16],-0.538
same,glycan array binding signal (z-score),Gal3S4S(b1-4)GlcNAc,3.27
same,glycan array binding signal (z-score),Gal3S6S(b1-4)GlcNAc6S,2.52
same,glycan array binding signal (z-score),Gal6S(b1-3)GlcNAc,-0.544
same,glycan array binding signal (z-score),[17],0.165
same,glycan array binding signal (z-score),GalNAc(b1-3)GlcNAc,-0.463
same,glycan array binding signal (z-score),GalNAc(b1-4)Gal(b1-4)Glc,1.99
